# From PubChem BioAssay
# TDP1 cell CPT: DT40-hTDP1 cell growth loss with CPT | chicken DT40 Tdp1-/-;hTDP1 cells + 20 nM CPT, ATP luminescence, 48 h | Potency, µM (series often up to 46.2 µM), for inactives: at the top dose activity change, negative = growth inhibition, actives largely listed as inhibitors | 420,000 compounds, 12% hits | AID 686979; note: % is set by controls: 0 for no effect and ±100 for the full control effect; nearly all actives have a fitted effect of over 55% in size
#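 Cell growth measured by CellTiter-Glo luminescence after a minimum 48 h, 37 C compound exposure with 20 nM CPT in Tdp1-knockout DT40 cells stably expressing hTDP1, seeded 400/well; qHTS titration format.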
# HT1080NT lethal: kills 2HG-producing HT-1080-NT fibrosarcoma cells; Potency, µM (doses to about 46.1 µM), inactives show at the highest dose activity, negative = less viability, most hits filed as cytotoxic; 360,000 compounds, 1.6% hits; AID 686970; HT-1080-NT fibrosarcoma viability, CellTiter-Glo ATP luminescence, 48 h;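 note: NT is the 2HG producing partner of a matched IDH1 knockdown line; 0% = DMSO-treated cells and -100% = media-only wells without cells; nearly all actives have a fitted effect of over 55% in size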
#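 HT-1080-NT; 750 cells/well; 5% FBS RPMI; 48 h compound, 37 degrees C; CellTiter-Glo luminescence; curve fitting and curve-class assignment.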
# TDP1 cell noCPT: qHTS for Inhibitors of human tyrosyl-DNA phosphodiesterase 1 (TDP1): qHTS in cells in absence of CPT. 420,000 compounds, 15% hits. DT40 Tdp1-/- hTDP1 cells, no CPT, ATP luminescence, 48 h. AID 686978, 2013. Potency, µM (doses to about 46.2 µM), for the others: at the highest dose activity change, negative = growth inhibition, usual class: inhibitors; note: % is set by controls: 0 for no effect and ±100 for the full control effect; nearly all actives have a fitted effect of over 55% in size
#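 Luminescent ATP content (CellTiter-Glo) served as the growth readout. Knockout chicken DT40 cells expressing human TDP1 were exposed to compounds without camptothecin for a minimum 48 hr at 37 °C.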
# HT1080 IDH1KD tx: kills HT-1080 cells with IDH1 knockdown | 360,000 compounds, 2% hits | Potency, µM (highest dose often 46.1 µM), inactives show top-dose activity, negative = toxicity, usual class: cytotoxic | AID 686971 | HT-1080 IDH1 knockdown viability, ATP luminescence, 48 h;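 note: 0% = DMSO wells and -100% = cell-free medium wells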
#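 Knockdown cells (IDH1KD HT-1080) received compounds 2 h after plating at 750 cells/well and were kept 48 h at 37 °C in 5% FBS RPMI. A CellTiter-Glo luminescence read gave % activity for curve fitting.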
# HepG2 viability: HepG2 cytotoxicity, counter-screen for TGF-b inhibitors; HepG2 CAGA-GFP viability, ATP luminescence, 18 h; Potency, µM (top dose mostly 46.1 µM), for the others: at the highest dose activity change, negative = cytotoxicity, actives largely listed as cytotoxic; 410,000 compounds, 0.76% hits; AID 588856
#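 CellTiter-Glo luminescence gave cytotoxicity after 18 hours at 37 degrees C. The cells were HepG2 CAGA-GFP in 1% FBS DMEM, stimulated with 500 pg/mL TGF-beta after compound addition. %Activity was normalised to no-cell wells (complete cell-killing) and DMSO (no toxicity), and curves were fitted and classified.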
# TGFb inhibitor: inhibitors of TGF-b signaling; 410,000 compounds, 1.2% hits; Potency, µM (highest dose often 46.1 µM), without a hit: at the highest dose activity, negative = inhibition, most hits filed as inhibitors; AID 588855; HepG2 CAGA-GFP TGF-b/SMAD3 reporter, GFP fluorescence, 18 h; TGF-beta stimulated, 500 pg/mL final; note: % is set by controls: 0 for no effect and ±100 for the full control effect; nearly all actives have a fitted effect of over 65% in size
#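 Per well, imaged GFP fluorescence of HEPG2 CAGA-GFP cells gives the signal; cells get compound, then TGF-beta (500 pg/mL final), 18 h at 37 degrees C; %Activity versus -TGF-beta and +DMSO controls.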
# The depositor's hits bear a star; ? = inconclusive; · = no result shown. An excerpt weighted towards active compounds, which were near 17% of everything screened. Calls come from the whole dose curve; as a rule, active = well fitted curve in the direction sought with a large enough effect; inconclusive = small, poorly fitted or top-dose-only effect, or another doubt; inactive = no such curve, though single readings can be large; an effect the other way counts as inactive or inconclusive. Potency is the fitted concentration of half-maximal effect.
SMILES,TDP1 cell CPT,HT1080NT lethal,TDP1 cell noCPT,HT1080 IDH1KD tx,HepG2 viability,TGFb inhibitor
CC(C)(C)C1CCc2nc(NC(=O)Cc3ccc(Cl)cc3)sc2C1 (stereo not drawn),6.5µM*,·,7.3µM*,·,-75%,?
Cc1ccccc1CSc1ccc(S(=O)(=O)N2CCCC2)cn1,-22%,9%,?,1%,-22%,?
CCOCCc1nnc(NC(=O)C(C)Oc2ccccc2)s1 (stereo not drawn),-3%,-2%,2%,10%,7%,12%
Cc1nn(C)c(C)c1S(=O)(=O)N(CC(=O)N1CCc2ccccc2C1)c1ccc(C(C)C)cc1,?,1%,?,-6%,-41%,?
Cc1ccc(S(=O)(=O)N2CC3C(=O)C[C@@H](c4ccccc4)N(S(=O)(=O)c4cccc(Cl)c4)C3CC2c2ccccc2)cc1 (stereo partly drawn),?,-4%,23µM*,-5%,·,·
Cc1cc(C)c(C)c(S(=O)(=O)N(C)CCc2ccccn2)c1C,?,0%,23µM*,-1%,-16%,?
CCN(CCCN(C)C)c1ccc(/C=C/c2ccnc3ccccc23)cc1,?,·,16µM*,·,-2%,22%
COc1ccc(-c2noc(N3CCC(C(=O)Nc4ccc(C)c(F)c4)CC3)n2)cc1OC,?,·,16µM*,·,-27%,1%
O=C(CN(CCc1ccccc1)Cc1ccccc1)Oc1ccccc1P(=O)(O)O,-9%,11%,4%,5%,1%,-10%
O=C(c1nn2c(C(F)(F)F)cc(-c3ccccc3)nc2c1Cl)N1CCN2CCCC2C1 (stereo not drawn),21µM*,-12%,?,-16%,-17%,-18%
COc1ccc(C2(c3ccc(OC(C)=O)cc3OC(C)=O)CC(c3ccccc3)NC(=S)N2)cc1 (stereo not drawn),?,-3%,?,?,-2%,-28%
Cc1ccc(N/N=C2\CS(=O)(=O)N(C)c3ccsc32)cc1,?,-8%,?,-21%,-14%,7%
CC(=O)Nc1ccc(Nc2ncnc3sc4c(c23)CCCC4)cc1,?,·,?,·,-36%,2%
O=C(NCc1ccco1)c1cc(-c2cccs2)on1,8.9µM*,?,14µM*,?,-26%,-1%
COC(=O)C(Cc1ccccc1)OS(N)(=O)=O (stereo not drawn),?,-1%,-1%,-3%,-5%,0%
Cc1ccc(-c2nnc(Nc3ccc(C(=O)N(C)C)cc3)c3ccccc23)cc1S(=O)(=O)N(C)C,23µM*,·,10µM*,·,-2%,-20%
CCc1nnc(NC(=O)CSc2nccn2-c2cccc(C)c2C)s1,16µM*,-30%,8.2µM*,?,-16%,-21%
Cc1ccc(N=Cc2cc(Br)cc(Cl)c2O)cc1,?,-16%,-22%,-12%,-16%,-14%
CC(=O)N1CCC(C(=O)N2c3ccccc3N=C(c3ccc(C(F)(F)F)cc3)C2C(=O)NC2CCCC2)CC1 (stereo not drawn),?,-23%,?,-3%,·,·
CCOc1ccc(-n2c(SCC(=O)N3CCCCCC3)nc3c([nH]c4ccccc43)c2=O)cc1,21µM*,·,23µM*,·,-11%,-11%
CC1=NN(C(N)=S)C(=O)C1N=Nc1ccc(Cl)cc1 (stereo not drawn),0.52µM*,-6%,1.5µM*,-18%,-25%,1%
FC(F)(F)c1cccc(Nc2nc(N3CCOCC3)nc(N3CCOCC3)n2)c1,13µM*,4%,?,2%,-25%,4%
COc1ccc(OCC(=O)Nc2c(C(=O)N3CCN(c4ccccc4)CC3)oc3ccccc23)cc1,?,·,-10%,·,-2%,-13%
